The text below walks through data of PubChem BioAssay (NCATS).

Each structure is given as a SMILES string. Records with an inconclusive call do not appear. Active and inactive are the calls of the source. Unless noted, calls come from the whole dose curve; as a rule, active = well fitted curve in either direction with a large enough effect (not every such curve was filed as active); inconclusive = small, poorly fitted or top-dose-only effect, or another doubt; inactive = flat fitted curve, though single readings scatter. A value given as a limit tells only on which side of the number the result lay.

A short description of assay [1]: AP1 Signaling Pathway (AID 357).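 Note: ME-180 reporter cells stimulated with EGF at its EC50 level; % is set by controls: 0 for no effect and ±100 for the full control effect.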 Particulars: ME-180 AP-1-bla reporter, EGF-induced, beta-lactamase ratio, 5 h; at 7.69 µM (top of the series) unless noted. Put shortly: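 In this screen, ME-180 cells in Opti-MEM with 0.5% dialyzed FBS received EC50 EGF and compound titrations for 5 h. AP-1 reporter beta-lactamase was detected via CCF4 ratio, giving AC50 for positive and negative modulators.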

Assay [2] concerns the target Cytochrome P450 1A2 (Homo sapiens) (UniProt P05177). Description: p450-cyp1a2 (AID 410; calls by dose curve; note: potency is the fitted concentration of half-maximal effect). In outline:
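20nM CYP1A2, 100uM Luciferin-ME (=Km), 100mM KPO4; cpd 10 min RT; +NADPH regen, 60 min RT; stop/detect 20 min; luminescence. Normalized to furafylline 57 uM = full inhibition.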

Assay [3] in a line: NFAT Signaling Pathway (AID 444).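 Note: carbachol stimulus at about its EC50 of 1 µM final; % is set by controls: 0 for no effect and ±100 for the full control effect.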 Particulars: Jurkat NFAT-bla M1, carbachol, beta-lactamase ratio, 5 h; at 7.69 µM (top of the series) unless noted. In outline: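 Read-out: CCF4 FRET ratio (460 nm/530 nm) after 1 h RT dye loading, used for %activity and AC50 from titration series. Cells: Jurkat NFAT-β-lactamase/M1 line, treated with compound plus 1 uM carbachol for 5 h, 37 °C.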

A short description of assay [4]: Stat Signaling Pathway (AID 446).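 Note: ME-180 cervical cancer cells given 40 pM IL-6 alongside compound; SIE-controlled beta-lactamase reporter measured as 460/530 nm FRET emission ratio; % is set by controls: 0 for no effect and ±100 for the full control effect.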 Particulars: ME-180 SIE beta-lactamase reporter, IL-6 stimulated, 5 h; at 7.69 µM (top of the series) unless noted. In outline:
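FRET read-out (405 nm excitation, 460/530 nm emission) of a beta-lactamase reporter under a STAT-inducible element in ME-180 cervical carcinoma cells. Cells with compound receive 40 pM IL-6 for 5 h. Values are normalised to AC90 stimulation and AC90 JAK-inhibitor controls.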

For assay [5], the target named is Glucocorticoid receptor (Homo sapiens) (UniProt P04150). In words: GR-EFC Redistribution (AID 451; calls by dose curve; note: potency is the fitted concentration of half-maximal effect). Particulars: CHO-K1 GR-EFC translocation, beta-gal luminescence, 2 h. In outline: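 Translocation of GR-ED fusion to nuclear EA restores b-gal, read by luminescence after 1 h room-temperature detection. Engineered CHO-K1 biosensor cells, 1,000/well, exposed 2 h at 37 C to titrations up to 46 uM final.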

Assay [6] has as its target Mitogen-activated protein kinase 10 (Mus musculus) (UniProt Q61831). Description: JNK3 AlphaScreen Assay (AID 530).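 Note: kinase came from lysate of stimulated human HepG2 cells; signal reports phosphorylation of biotinylated GST-cJun 1-79 at Ser73 with 10 µM ATP; % is set by controls: 0 for no effect and ±100 for the full control effect.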 In outline: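 Kinase buffer: 20 mM Tris-HCl pH 7.6, 10 mM MgCl2, 1 mM DTT, 0.1 mM Na3VO4, 0.01% Tween-20; ATP 10 uM. Substrate biotin-GST-cJun(1-79), enzyme from activated HepG2 lysates. Detection by Ser73 phospho-antibody AlphaScreen.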
(In general: In Alpha technology, singlet oxygen from a donor bead excites a nearby acceptor bead.)

Assay [7] deals with 3',5'-cyclic-AMP phosphodiesterase 4B (Homo sapiens) (UniProt Q07343). In words: qHTS Assay for Inhibitors of PDE-IV (AID 607; active = well fitted activation curve with a large enough effect in the main read-out, with a control signal flat, not every such curve was filed as active; note: % of control where 0% means no effect). Put shortly: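 Cell-based read-out of cAMP via a modified cyclic nucleotide-gated channel and membrane potential dye (535/590 nm) in HEK293 cells expressing PDE4 endogenously. Compounds tested up to 22.9 uM final; 100 uM RO 20-1724 reference.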
In general terms: In qHTS, concentration-response curves come from the screen itself.

For assay [8], the target named is Cytochrome P450 2C9 (Homo sapiens) (UniProt P11712). Description: qHTS Assay for Inhibitors and Substrates of Cytochrome P450 2C9 (AID 883; active = well fitted curve in the direction sought with a large enough effect; an effect the other way counts as inactive or inconclusive; note: % is set by controls: 0 for no effect and ±100 for the full control effect; nearly all actives have a fitted effect of over 60% in size). In outline: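 Turnover of Luciferin-H (100uM, KM) by 10nM human CYP2C9 was measured over 60 min at 37C with NADPH regeneration; inhibitors and some substrates reduce luminescence. Data normalized to sulphaphenazole 57uM.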

In assay [9] the target is Cytochrome P450 3A4 (Homo sapiens) (UniProt P08684). Description: qHTS Assay for Activators of Cytochrome P450 3A4 (AID 885; active = well fitted curve in the direction sought with a large enough effect; an effect the other way counts as inactive or inconclusive; note: nearly all actives have a fitted effect of over 65% in size). In outline:
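Luminescent readout of luciferin formed from 25 uM Luciferin-PPXE (KM level) by 20 nM CYP3A4 in 200 mM KPO4, with 60 min NADPH-driven reaction at room temperature after 10 min compound exposure. Ketoconazole (57 uM) defined 100% inhibition.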

Assay [10] can be described thus: Confirmation and Secondary Assay for Modulators of Hemoglobin Beta Chain Splicing at IVS2 654 locus (AID 910; active = well fitted curve in the direction sought with a large enough effect; an effect the other way counts as inactive or inconclusive;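 note: HeLa cells stably carrying EGFP split by mutant beta-globin IVS2-654 intron; per-well total GFP intensity by laser scanning cytometry after 2-day treatment; % of control where 0% means no effect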). Put shortly: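 Readout: per-well total peak green fluorescence (488 nm ex, 500–520 nm em) from objects 5–250 µm, reflecting correct splicing of an EGFP-654 reporter. Compounds were applied for 2 days at 37 °C to overnight-plated HeLa EGFP-654 cells; controls were DMSO and 500 nM IVS2-654 PNA.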

Assay [11] can be described thus: qHTS Assay for Identification of Small Molecule Agonists for Hypoxia Response Element Signaling Pathway (AID 914; active = well fitted activation curve with a large enough effect in the signal ratio, with a control signal flat, not every such curve was filed as active; the % refers to the signal ratio; note: potency is the fitted concentration of half-maximal effect; for activation: % of control where 0% means no effect). Particulars: ME-180 (cervical carcinoma) HRE-bla reporter, beta-lactamase ratio, CoCl2, 17 h; activation: stronger effect = higher value. In outline:
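AC50 values come from titration-series %Activity, taken as the 460/530nm ratio of CCF4 fluorescence (excitation 405nm). CellSensor HRE-bla ME-180 cells were treated 17 hours at 37 C with compound plus an EC50 level of CoCl2.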

Assay [12] in a line: Confirmation and Secondary Assay for Modulators of Hemoglobin Beta Chain Splicing at IVS2 705 locus (AID 930; active = well fitted curve in the direction sought with a large enough effect; an effect the other way counts as inactive or inconclusive;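 note: HeLa cells stably expressing the EGFP-705 splicing reporter; % of control where 0% means no effect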). Put shortly: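 Restored EGFP fluorescence after 2-day compound exposure reports splicing correction in IVS2-705 EGFP reporter HeLa cells; positive control was 500 nM splice-blocking PNA oligo. Signal measured as well total peak GFP intensity (488 nm excitation).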

Assay [13] is described as follows: qHTS Assay for Lipid Storage Modulators (AID 1519; calls by dose curve). Particulars: Drosophila S3 cells, BODIPY lipid droplet/cell ratio, laser cytometry, cells loaded with oleic acid; for activity change, negative = inhibition: at 57.5 µM (top of the series). Put shortly:
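Cells seeded at 5,000 per well were treated with compounds over a concentration series and loaded with oleic acid (400 uM, as added). Lipid droplet fluorescence (488 nm excitation, 500-530 nm channel) was read by laser-scanning cytometry and normalized to 20 uM Triacsin C.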

Assay [14] is described as follows: Primary qHTS for small molecule stabilizers of the endoplasmic reticulum resident proteome: Secreted ER Calcium Modulated Protein (SERCaMP) assay (AID 1508630; active = well fitted curve in the direction sought with a large enough effect; an effect the other way counts as inactive or inconclusive; note: % is set by controls: 0 for no effect and ±100 for the full control effect). Put shortly: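 The SH-SY5Y reporter protocol was run at 3 concentrations up to 38.3 uM (primary) or 11 concentrations (follow-up): 16 h compound, 100 nM thapsigargin for 4 h, then extracellular luciferase luminescence.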

Assay [15] addresses Glucocorticoid receptor (Homo sapiens) (UniProt P04150). Description: GR-GFP Redistribution (AID 450;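 active = compounds whose dose series gives a full or clear partial fitted curve of increased nuclear translocation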; note: potency is the fitted concentration of half-maximal effect). Particulars: U2OS GR-GFP nuclear translocation, laser cytometry, 2 h.
Assay [16] concerns the target Ubiquitin carboxyl-terminal hydrolase 1 (Homo sapiens) (UniProt O94782). In words: Inhibitors of USP1/UAF1: Pilot qHTS (AID 504865; active = well fitted curve in the direction sought with a large enough effect; an effect the other way counts as inactive or inconclusive;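 note: rhodamine fluorescence freed from ubiquitin-rhodamine substrate followed over time; top concentration of the series differs between compounds; % is set by controls: 0 for no effect and ±100 for the full control effect; nearly all actives have a fitted effect of over 35% in size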). Put shortly: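 In 50mM HEPES pH 7.8 containing 0.5mM EDTA, 1mM TCEP, 0.1 mg/ml BSA and 0.01% Tween-20, 1nM USP1/UAF1 is exposed to compound for 15 min, then Ub-Rho (150nM final) is added and fluorescence is read over time.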
[17] abbreviates: measured here: cell count channel max response.
[18] abbreviates: measured here: lipid channel max response.

Sequence of Cytochrome P450 1A2 (Homo sapiens) (P05177 whole entry, looked up): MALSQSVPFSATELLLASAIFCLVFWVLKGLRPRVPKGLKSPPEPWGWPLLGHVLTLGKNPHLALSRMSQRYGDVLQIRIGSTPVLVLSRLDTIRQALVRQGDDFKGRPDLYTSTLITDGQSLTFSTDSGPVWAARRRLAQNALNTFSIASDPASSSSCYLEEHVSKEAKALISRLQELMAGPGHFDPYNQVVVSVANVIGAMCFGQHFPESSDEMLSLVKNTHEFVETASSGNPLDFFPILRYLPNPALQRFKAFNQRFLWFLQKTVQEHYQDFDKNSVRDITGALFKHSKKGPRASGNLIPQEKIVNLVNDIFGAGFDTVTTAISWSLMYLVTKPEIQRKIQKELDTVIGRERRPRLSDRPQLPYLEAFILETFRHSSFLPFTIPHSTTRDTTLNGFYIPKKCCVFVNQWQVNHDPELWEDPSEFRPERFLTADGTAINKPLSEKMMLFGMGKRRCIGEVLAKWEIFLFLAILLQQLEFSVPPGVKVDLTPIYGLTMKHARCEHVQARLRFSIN
Sequence of Glucocorticoid receptor (Homo sapiens) (P04150 whole entry, looked up, the tested form may be a part): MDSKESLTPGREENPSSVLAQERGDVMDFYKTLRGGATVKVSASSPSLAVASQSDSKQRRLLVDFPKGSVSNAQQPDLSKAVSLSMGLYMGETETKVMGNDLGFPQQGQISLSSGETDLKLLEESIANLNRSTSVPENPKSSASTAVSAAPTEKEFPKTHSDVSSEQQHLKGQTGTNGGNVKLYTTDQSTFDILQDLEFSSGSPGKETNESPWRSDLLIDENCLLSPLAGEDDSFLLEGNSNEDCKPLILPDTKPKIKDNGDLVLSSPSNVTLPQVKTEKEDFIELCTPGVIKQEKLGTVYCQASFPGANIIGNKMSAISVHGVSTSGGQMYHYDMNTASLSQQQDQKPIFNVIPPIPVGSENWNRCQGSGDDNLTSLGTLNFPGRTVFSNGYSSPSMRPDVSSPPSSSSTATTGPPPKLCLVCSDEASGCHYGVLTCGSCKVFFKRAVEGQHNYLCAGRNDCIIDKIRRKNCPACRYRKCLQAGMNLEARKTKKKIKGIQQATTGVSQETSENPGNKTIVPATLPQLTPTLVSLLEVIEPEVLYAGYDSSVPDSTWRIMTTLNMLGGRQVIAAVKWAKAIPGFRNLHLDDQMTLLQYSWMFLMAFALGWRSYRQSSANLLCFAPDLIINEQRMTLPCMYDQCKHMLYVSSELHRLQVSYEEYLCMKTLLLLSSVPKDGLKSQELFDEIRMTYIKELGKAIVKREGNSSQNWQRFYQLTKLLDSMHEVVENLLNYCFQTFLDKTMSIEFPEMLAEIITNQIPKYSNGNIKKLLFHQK
Sequence of 3',5'-cyclic-AMP phosphodiesterase 4B (Homo sapiens) (Q07343 whole entry, looked up): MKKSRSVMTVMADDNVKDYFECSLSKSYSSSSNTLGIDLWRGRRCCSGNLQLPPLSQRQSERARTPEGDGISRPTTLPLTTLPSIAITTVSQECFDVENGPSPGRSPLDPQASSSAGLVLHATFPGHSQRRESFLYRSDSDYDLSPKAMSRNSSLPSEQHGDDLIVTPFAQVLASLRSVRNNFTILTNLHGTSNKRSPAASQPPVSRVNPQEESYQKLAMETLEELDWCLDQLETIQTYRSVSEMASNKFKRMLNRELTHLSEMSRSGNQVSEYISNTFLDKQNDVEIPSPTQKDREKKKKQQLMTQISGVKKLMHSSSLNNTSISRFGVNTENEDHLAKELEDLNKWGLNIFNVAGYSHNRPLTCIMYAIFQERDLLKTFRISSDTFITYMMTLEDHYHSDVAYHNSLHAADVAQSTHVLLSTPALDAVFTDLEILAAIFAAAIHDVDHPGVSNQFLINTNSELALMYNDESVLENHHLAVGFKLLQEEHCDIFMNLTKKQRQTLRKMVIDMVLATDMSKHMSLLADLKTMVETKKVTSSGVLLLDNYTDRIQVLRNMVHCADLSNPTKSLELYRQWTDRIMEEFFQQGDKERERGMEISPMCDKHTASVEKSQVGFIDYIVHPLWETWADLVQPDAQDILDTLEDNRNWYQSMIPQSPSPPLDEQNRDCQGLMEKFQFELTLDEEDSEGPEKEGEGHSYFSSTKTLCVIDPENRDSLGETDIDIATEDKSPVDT
Sequence of Cytochrome P450 3A4 (Homo sapiens) (P08684 whole entry, looked up): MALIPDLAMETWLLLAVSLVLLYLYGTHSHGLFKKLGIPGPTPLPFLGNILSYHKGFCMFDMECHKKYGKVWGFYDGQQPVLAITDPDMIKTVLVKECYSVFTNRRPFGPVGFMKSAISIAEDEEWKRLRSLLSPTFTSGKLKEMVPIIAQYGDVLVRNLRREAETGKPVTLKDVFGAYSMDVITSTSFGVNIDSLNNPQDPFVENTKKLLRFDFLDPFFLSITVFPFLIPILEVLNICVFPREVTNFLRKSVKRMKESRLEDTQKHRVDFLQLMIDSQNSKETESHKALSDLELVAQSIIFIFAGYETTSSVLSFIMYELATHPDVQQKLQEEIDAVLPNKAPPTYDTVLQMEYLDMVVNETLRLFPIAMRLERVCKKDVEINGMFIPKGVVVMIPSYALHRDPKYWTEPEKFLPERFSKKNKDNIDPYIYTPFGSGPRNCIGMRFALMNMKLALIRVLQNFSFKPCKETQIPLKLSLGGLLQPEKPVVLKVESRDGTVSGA
Sequence of Ubiquitin carboxyl-terminal hydrolase 1 (Homo sapiens) (O94782 whole entry, looked up): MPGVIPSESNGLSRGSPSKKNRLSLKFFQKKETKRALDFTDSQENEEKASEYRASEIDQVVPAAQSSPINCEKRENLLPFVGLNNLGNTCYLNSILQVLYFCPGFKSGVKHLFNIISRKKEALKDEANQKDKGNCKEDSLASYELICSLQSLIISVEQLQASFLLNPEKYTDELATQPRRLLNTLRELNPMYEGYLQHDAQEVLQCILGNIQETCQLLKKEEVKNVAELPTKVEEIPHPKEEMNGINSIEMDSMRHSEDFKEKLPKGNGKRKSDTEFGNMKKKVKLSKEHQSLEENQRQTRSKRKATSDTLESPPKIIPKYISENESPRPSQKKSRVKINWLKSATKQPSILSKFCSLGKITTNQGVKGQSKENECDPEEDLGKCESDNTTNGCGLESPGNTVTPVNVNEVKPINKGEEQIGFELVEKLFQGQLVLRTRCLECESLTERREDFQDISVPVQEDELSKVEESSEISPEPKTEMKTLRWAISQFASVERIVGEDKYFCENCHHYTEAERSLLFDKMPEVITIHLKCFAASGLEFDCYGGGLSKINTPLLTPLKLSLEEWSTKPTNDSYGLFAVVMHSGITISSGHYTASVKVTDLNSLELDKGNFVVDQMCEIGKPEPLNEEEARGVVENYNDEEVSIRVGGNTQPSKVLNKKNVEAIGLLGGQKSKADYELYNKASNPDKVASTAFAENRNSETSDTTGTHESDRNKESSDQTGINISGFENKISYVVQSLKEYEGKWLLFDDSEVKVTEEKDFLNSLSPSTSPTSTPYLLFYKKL
Sequence of Cytochrome P450 2C9 (Homo sapiens) (P11712 whole entry, looked up): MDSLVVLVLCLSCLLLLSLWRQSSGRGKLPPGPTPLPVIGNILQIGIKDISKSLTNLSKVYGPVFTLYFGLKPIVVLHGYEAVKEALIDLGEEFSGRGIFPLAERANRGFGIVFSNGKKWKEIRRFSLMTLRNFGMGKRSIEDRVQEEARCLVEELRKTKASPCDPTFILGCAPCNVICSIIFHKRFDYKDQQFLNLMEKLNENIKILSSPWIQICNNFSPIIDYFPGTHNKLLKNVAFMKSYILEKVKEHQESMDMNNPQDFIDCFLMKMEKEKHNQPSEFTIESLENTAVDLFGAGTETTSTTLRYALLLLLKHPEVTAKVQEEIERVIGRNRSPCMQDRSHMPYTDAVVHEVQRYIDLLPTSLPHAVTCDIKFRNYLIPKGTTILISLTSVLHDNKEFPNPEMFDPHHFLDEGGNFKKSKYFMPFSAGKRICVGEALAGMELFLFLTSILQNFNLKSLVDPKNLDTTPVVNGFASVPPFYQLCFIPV

On to `CNc1nc(-c2ccccc2Cl)nc2ccccc12`, for which the activity change, negative = inhibition in [1] was -4.05% (inactive); in assay [3], 12.6% (inactive); in assay [8], 75.1% [at 2.29 µM] (inactive); in assay [13], 5.07% (inactive). Further, the values for the Potency in assay [2] and in assay [5] were 0.126 µM (active) and > 46 µM (inactive), respectively. The activity, negative = inhibition in assay [4] was -8.45% (inactive). Besides, the result in assay [6], in assay [10] and in [12] was inactive. Besides, the Potency entry in assay [7], in [9] and in [14] was “inactive” throughout. Further, the activation in [11] was 11.6% (inactive). Further, the max response in assay [13] (setting [17]) is -3.59%; in assay [13] (setting [18]), -2.38%.

Regarding `Cc1cnc(CNc2ncncc2-c2ccccc2C#N)cn1`, the activity change, negative = inhibition was 8.99% (inactive) in [1], -5.21% (inactive) in assay [3] and 8.38% (inactive) in assay [13]. Besides, the Potency was 0.251 µM (active) in assay [2], > 46 µM (inactive) in assay [15] and > 46 µM (inactive) in assay [5]. Also, in [4], the activity, negative = inhibition is -4.72% (inactive). The molecule was classed as inactive in assay [6], in assay [10] and in assay [12]. Besides, the Potency result in assay [7], in [9], in [16] and in assay [14] was “inactive” in each case. In addition, the max response in [13] (setting [17]) was determined as 14%; in assay [13] (setting [18]), 24.3%.

With `O=c1c(-c2cc(F)cc(F)c2)nc2cnc(N3CCOCC3)nc2n1C1CC1`, the activity change, negative = inhibition was 7.91% (inactive) in [1], 6.75% (inactive) in [3] and 0.7% (inactive) in assay [13]. Moreover, the Potency in [2] is 1 µM (active); in [15], > 9.22 µM (inactive); in assay [5] it was > 46 µM (inactive); in assay [11], 1.58 µM (active). Further, the result in assay [6] was inactive. Also, the max response in assay [13] (setting [17]) worked out at 9.59%; in assay [13] (setting [18]) it was 11.7%. In addition, the Potency result in assay [14] was “inactive”.
